Measurements as given in PubChem BioAssay AID504652 (National Center for Advancing Translational Sciences (NCATS), 2011).
In all, about 360,000 compounds went through this assay and about 11,000 (3.1%) were called active. What follows is part of a selection rich in actives, with near analogues and random picks from the rest. Unmarked numbers belong to inactive results. No stated cut-off is given here; in the data, active means activity change below about -30%; inactive means the rest.

molecular target: D(1A) dopamine receptor (Homo sapiens) (UniProt P21728); assay: Antagonist of Human D 1 Dopamine Receptor: qHTS; conditions: HEK293 TREx D1 cells, calcium flux, dopamine EC80; at 10 µM; stronger effect = lower value
Method in brief: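 HEK293 T-REx cells expressing inducible, force-coupled D1 receptor; no-wash Ca dye, 30–90 min RT. Cmpd → 180 s read at 1 Hz → EC80 DA → 180 s read.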
On the % scale 0 is the no-effect control and ±100 the full control effect.

Chain of D(1A) dopamine receptor (Homo sapiens) (P21728 whole entry, looked up): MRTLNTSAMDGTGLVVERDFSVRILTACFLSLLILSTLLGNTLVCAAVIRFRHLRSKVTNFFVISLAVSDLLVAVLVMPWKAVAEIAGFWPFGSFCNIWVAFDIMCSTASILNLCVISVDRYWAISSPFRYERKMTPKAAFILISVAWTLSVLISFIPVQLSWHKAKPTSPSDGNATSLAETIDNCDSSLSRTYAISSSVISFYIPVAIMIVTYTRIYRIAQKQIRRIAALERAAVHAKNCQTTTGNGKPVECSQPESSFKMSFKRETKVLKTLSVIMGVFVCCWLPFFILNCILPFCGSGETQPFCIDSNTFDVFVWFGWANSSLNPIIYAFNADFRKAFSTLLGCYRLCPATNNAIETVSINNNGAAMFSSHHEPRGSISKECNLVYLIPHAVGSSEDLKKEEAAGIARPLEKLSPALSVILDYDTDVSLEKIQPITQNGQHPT

SMILES	activity change, negative = inhibition
Cn1nnnc1Sc1ncnc2scc(-c3ccccc3[N+](=O)[O-])c12	-0.145%
O=C(Cc1ccc(Cl)cc1)Nc1ccc2nn(-c3ccc(Cl)cc3)nc2c1	-2.04%
COc1ccc(NC2CC(=O)N(C)C2=O)cc1 (centres undefined)	-35.8% (active)
COc1ccccc1CNS(=O)(=O)c1cc2c3c(c1)CCC(=O)N3CCC2	-53% (active)
CC(C)(C)c1ccc(C(=O)NCC(c2ccc(Cl)cc2)N2CCOCC2)cc1 (centres undefined)	-13.3%
COc1ccccc1CNC(=O)C1CCN(S(=O)(=O)c2ccc3c(c2)CC(C)N3C(=O)C2CC2)CC1 (centres undefined)	-4.76%
CN1CCN(c2ccc([N+](=O)[O-])c(Sc3nc4ccccc4[nH]3)c2)CC1	-1.85%
O=C1C=C(c2cc(C(F)(F)F)cc(C(F)(F)F)c2)C[C@@H](c2ccc3c(c2)OCO3)C1	-12.8%
Cc1ccccc1C(=O)N(Cc1ccc(N(C)C)cc1)CC1CCCO1 (centres undefined)	12.9%
COc1ccc(C2Nc3ccccc3C(=O)N2c2ccc(Cl)cc2)cc1Cn1cc([N+](=O)[O-])cn1 (centres undefined)	-30.3% (active)
COc1ccc(C2C(C#N)=C(/N=C/N3CCOCC3)OC3=C2C(=O)CC(C)(C)C3)cc1OC (centres undefined)	4.71%
N/C(=N\OC(=O)CCc1ccccc1)c1ccc(Cl)cc1	-6.68%
COc1ccc(OC)c(NC(=O)C2CCCN(S(=O)(=O)c3ccc4c(c3)CCCC(=O)N4)C2)c1 (centres undefined)	-38.1% (active)
Cc1cc(C)nc(NC(=O)/C=C/c2ccc(Cl)cc2)n1	4.01%
CSc1ccc(NC(=O)Cn2nnnc2-c2ccccc2F)cc1	-8.36%
CCc1ccccc1NC(=O)c1ccc2nc(CCc3ccccc3)oc2c1	-9.13%
COc1ccc([C@H]2CC(=O)C=C(c3ccc(OC(F)(F)F)cc3)C2)cc1OC	-5.99%
O=C(C1CCCO1)N1CCC(c2nc3ccccc3[nH]2)CC1 (centres undefined)	-12.2%
CC(C)c1ccc(NC(=O)NC2CCCCC2)cc1	-4.57%
COc1ccc(N2CCN(C(=O)c3ccc(N4CCCCS4(=O)=O)cc3)CC2)cc1	-28.7%
COc1ccccc1Cc1nc2ccccc2nc1SCC(=O)N1CCCc2ccccc21	-2.97%
COc1ccc(S(=O)(=O)N2CCOCC2)c(C)c1C	-50.9% (active)
S=C(NCCc1ccccc1)NCc1ccccc1Cl	-29.8%
COc1ccc(Oc2coc3cc(OC(=O)c4cncc(Br)c4)ccc3c2=O)cc1	-0.64%
